The source made the active and inactive calls. Calls follow the shape of the dose curve; as a rule, active = well fitted activation curve with a large enough effect in the repeat runs; inconclusive = weak or mixed curves; inactive = flat fitted curve, though single readings scatter.
test: Caspase-3/7 induction in CHO-K1 cells by small molecules, qHTS assay (AID 1346980); conditions: CHO-K1 caspase-3/7 induction, Caspase-Glo luminescence, 17 h; series mostly up to 92.4 µM; caspase-3/7 activation: at the top concentration; also: nearly all actives have a fitted effect of over 15% in size
From the text: National Center for Advancing Translational Sciences [NCATS]
NIH Chemical Genomics Center [NCGC]
U.S. Environmental Protection Agency [EPA]
National Institutes of Environmental Health Sciences [NIEHS]
National Toxicology Program [NTP]
Apoptosis is a process of programmed cell death and plays a central role in the development of multicellular organisms. It is a highly regulated process and induces cell death by activating caspases, which are the members of cysteine aspartic acid-specific protease (caspase) family. Caspases involved in apoptosis are classified by their mechanism of action as initiator caspases (caspase-2, -8, -9 and -10) and executioner caspases (caspase-3, -6, and -7). Inhibition of apoptosis results in number of cancers, autoimmune diseases, inflammatory diseases and viral infection. To identify small molecule compounds that induce apoptosis, a homogeneous, luminescent Caspase-Glo 3/7 assay was used. Wild type CHO-K1 cells were used to screen Tox21 libraries for identifying caspase-3/7 activity inducers.
CHO-K1 cells were dispensed at 1,500 per well in 5uL of culture medium into white solid bottom 1536-well plates (Corning Life Sciences, Corning, NY) using a Multidrop Combi (Thermo Scientific, Waltham, MA) dispenser. The assay plates were incubated at 37 C and 5% CO2 for 5hr, and then 23nL of compounds dissolved in DMSO and positive control were transferred using a Pintool station (Wako, San Diego, CA). The assay plates were incubated at 37C and 5% CO2 for 17hr. For caspase-3/7 activity read, 4uL of Caspase-Glo 3/7 reagent (Promega Corporation, Madison, WI) was added to each well of the assay plates using Flying Reagent Dispenser (FRD, Aurora Discovery, San Diego, CA) and incubated the assay plates at room temperature for 30min. The luminescence signal was quantified using a ViewLux plate reader (Perkin Elmer, Shelton, CT).
% is scaled to controls: 0 for no effect and ±100 for the full control effect.

Compound | caspase-3/7 activation | Potency
O=S(=O)(NS(=O)(=O)C(F)(F)F)C(F)(F)F | -3.53% (inactive) | 
CCc1cccc(C)c1N(C(=O)CCl)[C@@H](C)COC | 7.38% (inactive) | 
Clc1c(Cl)c(Cl)c(Cl)c(Cl)c1Cl | 0.528% [at 8.39 µM] (inactive) | 
ClCBr | -0.213% (inactive) | 
C#CCO | 0.526% (inactive) | 
COP(=S)(OC)Oc1ccc([N+](=O)[O-])c(C)c1 | -2.27% (inactive) | 
CCCCn1cc[n+](C)c1 (tested in a mixture with another compound) | 0.98% (inactive) | 
CCCCC(CC)COC(=O)c1ccccc1C(=O)OCC(CC)CCCC (stereo not given) | 2.37% (inactive) | 
CC(C)N(C(=O)CCl)c1ccccc1 | -2.87% (inactive) | 
COC(=O)C(C)N(C(=O)c1ccco1)c1c(C)cccc1C (stereo not given) | 0.006% (inactive) | 
C[N+]1(C)[C@@H]2CC[C@H]1CC(OC(=O)C(CO)c1ccccc1)C2 (stereo not given in full) | -1.17% [at 42.5 µM] (inactive) | 
CCCCc1ccccc1 | -0.562% (inactive) | 
Nc1c(Cl)c(Cl)c(Cl)c(Cl)c1Cl | 1.94% (inactive) | 
OCC(Br)CBr (stereo not given) | -0.285% (inactive) | 
CC(C)[C@@H](Nc1ccc(C(F)(F)F)cc1Cl)C(=O)OC(C#N)c1cccc(Oc2ccccc2)c1 (stereo not given in full) | 0.53% (inactive) | 
CO/N=C(/C1=NOCCO1)c1ccccc1Oc1ncnc(Oc2ccccc2Cl)c1F | -3.57% (inactive) | 
CNC(=O)/C=C(\C)OP(=O)(OC)OC | 0.197% (inactive) | 
COC(=O)N(OC)c1ccccc1COc1ccn(-c2ccc(Cl)cc2)n1 | -1.89% (inactive) | 
ClC1=C(Cl)[C@]2(Cl)[C@@H]3[C@H]4C[C@H]([C@@H]5O[C@H]45)[C@@H]3[C@@]1(Cl)C2(Cl)Cl | -1.32% (inactive) | 
CC(Cc1ccc(O)cc1)NCC(O)c1cc(O)cc(O)c1 (stereo not given) | 0.0008% [at 42.5 µM] (inactive) | 

Compound | caspase-3/7 activation | Potency
CN(C)c1ccc(N)cc1 | -5.86% (inactive) | 
ClC1(Cl)C2(Cl)C3(Cl)C4(Cl)C(Cl)(Cl)C5(Cl)C3(Cl)C1(Cl)C5(Cl)C24Cl (stereo not given) | 2.49% (inactive) | 
c1ccc2nc(N3CCNCC3)ccc2c1 | -0.0662% [at 42.5 µM] (inactive) | 
CSC1=N[C@@](C)(c2ccccc2)C(=O)N1Nc1ccccc1 | -2.5% (inactive) | 
[O]=[Cr](=[O])([OH])[O][Cr](=[O])(=[O])[OH] |  | inactive
N#Cc1c[nH]cc1-c1cccc2c1OC(F)(F)O2 | 1.35% (inactive) | 
CN(C)CCc1c[nH]c2ccccc12 | 0.645% (inactive) | 
CNC(=O)Oc1cc(C)cc(C(C)C)c1 | 0.0655% (inactive) | 
CC(=O)[O-].CC(=O)[O-].O.O.[Zn+2] | -0.216% (inactive) | 
O=[N+]([O-])c1ccc(Cl)c(Cl)c1Cl | 1.32% (inactive) | 
c1cc[n+]2c(c1)-c1cccc[n+]1CC2 | 0.56% [at 42.5 µM] (inactive) | 
[Cl-].[Cl-].[Cl-].[Yb+3] | 1.41% (inactive) | 
CC(=O)[O-].CC(=O)[O-].CC(=O)[O-].[Cr+3] | 0.756% (inactive) | 
Cc1cc(C2CC2)nc(Nc2ccccc2)n1 | -2.2% (inactive) | 
CCCN | 0.07% (inactive) | 
CCC(C)Br (stereo not given) | 1.6% (inactive) | 
COc1nc(C)nc(NC(=O)NS(=O)(=O)c2ccccc2Cl)n1 | 1.61% (inactive) | 
CNN | -1.4% (inactive) | 
N#Cc1ccc(N(CC(N)=O)CC(F)(F)F)cc1C(F)(F)F | -0.617% (inactive) | 
CCN(CC)CCN1C(=O)CN=C(c2ccccc2F)c2cc(Cl)ccc21 | 0.95% [at 42.5 µM] (inactive) | 

Reference: PubChem BioAssay (Tox21)
